Data taken from PubChem BioAssay AID1159580 (chemical genetic matrix, 2015).
Several values for one entry are separate records, joined by “and”; a condition that tells them apart may be missing. Equal values may be shown once. Hit rate of the full screen: of about 5,500 compounds, about 2,000 (36%) were called active. About 18% were inconclusive and are not listed. No stated cut-off is given here; in the data, active means normalized growth mostly below about 0.91 (no sharp cut-off); inconclusive means no clear call, values can overlap the other calls; inactive means mostly above about 0.92. Some of the results follow.

Assay: chemical genetic growth profiling, strain panel (AID 1159580);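 further: tested at 20 µM; growth read once vehicle control cultures reached saturation at 30 °C; 1 = growth at the plate median or of vehicle wells; lower values mean less growth of the strain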
Conditions: growth OD

Measured: normalized growth

CC(CCc1ccccc1)NC(C)C(O)c1ccc(O)cc1 (stereo not given)
inactive: S. cerevisiae deletion strains, locus YJR075W, strain HOC1, active compounds read low 1.01 | S. cerevisiae deletion strains, locus YKL009W, strain mrt4, active compounds read low 0.988 | S. cerevisiae deletion strains, locus YKL068W, active compounds read low 0.987 | S. cerevisiae deletion strains, locus YKL085W, strain MDH1 (second series), active compounds read low 0.997 | S. cerevisiae deletion strains, locus YKL085W, strain MDH1, active compounds read low 0.997 | S. cerevisiae deletion strains, locus YKL160W, strain elf1, active compounds read low 1 | S. cerevisiae deletion strains, locus YKL190W, strain CNB1, active compounds read low 0.99 | S. cerevisiae deletion strains, locus YKR001C, strain vps1, active compounds read low 0.97 | S. cerevisiae deletion strains, locus YKR026C, strain gcn3, active compounds read low 1 | S. cerevisiae deletion strains, locus YKR091W, strain srl3, active compounds read low 1 | S. cerevisiae deletion strains, locus YLL001W, strain dnm1, active compounds read low 1.01 | S. cerevisiae deletion strains, locus YLL026W, active compounds read low 1 | S. cerevisiae deletion strains, locus YLL041C, strain sdh2, active compounds read low 0.999 | S. cerevisiae deletion strains, locus YLR027C, strain aat2, active compounds read low 0.994 | S. cerevisiae deletion strains, locus YLR039C, strain RIC1, active compounds read low 1.01 | S. cerevisiae deletion strains, locus YLR058C, strain SHM2, active compounds read low 0.976 | S. cerevisiae deletion strains, locus YLR102C, strain apc9, active compounds read low 0.99 | S. cerevisiae deletion strains, locus YLR113W, strain HOG1, active compounds read low 0.995 | S. cerevisiae deletion strains, locus YLR221C, strain rsa3, active compounds read low 1.02 | S. cerevisiae deletion strains, locus YLR258W, strain gsy2, active compounds read low 1 | S. cerevisiae deletion strains, locus YLR262C, strain YPT6 (second series), active compounds read low 0.96 | S. cerevisiae deletion strains, locus YLR262C, strain YPT6, active compounds read low 0.99 | S. cerevisiae deletion strains, locus YLR268W, strain sec22, active compounds read low 1.04 | S. cerevisiae deletion strains, locus YLR320W, strain mms22, active compounds read low 1.02 | S. cerevisiae deletion strains, locus YLR330W, strain CHS5, active compounds read low 0.997 | S. cerevisiae deletion strains, locus YLR342W, strain FKS1 (second series), active compounds read low 1.01 | S. cerevisiae deletion strains, locus YLR342W, strain FKS1, active compounds read low 1 | S. cerevisiae deletion strains, locus YLR357W, strain rsc2, active compounds read low 0.983 | S. cerevisiae deletion strains, locus YLR370C, strain arc18, active compounds read low 1 | S. cerevisiae deletion strains, locus YLR371W, strain rom2, active compounds read low 0.974 | S. cerevisiae deletion strains, locus YLR384C, strain iki3, active compounds read low 1.01 | S. cerevisiae deletion strains, locus YLR418C, strain cdc73, active compounds read low 0.997 | S. cerevisiae deletion strains, locus YML016C, strain PPZ1, active compounds read low 0.993 | S. cerevisiae deletion strains, locus YML032C, strain rad52, active compounds read low 1 | S. cerevisiae deletion strains, locus YML120C, strain ndi1, active compounds read low 1.01 | S. cerevisiae deletion strains, locus YML124C, strain tub3, active compounds read low 0.982 | S. cerevisiae deletion strains, locus YMR058W, strain fet3, active compounds read low 0.998 | S. cerevisiae deletion strains, locus YMR078C, strain ctf18, active compounds read low 0.987 | S. cerevisiae deletion strains, locus YMR125W, strain sto1, active compounds read low 1.01 | S. cerevisiae deletion strains, locus YMR129W, active compounds read low 0.984 | S. cerevisiae deletion strains, locus YMR205C, strain PFK2, active compounds read low 1.02 | S. cerevisiae deletion strains, locus YMR223W, strain ubp8, active compounds read low 0.989 | S. cerevisiae deletion strains, locus YMR231W, strain pep5, active compounds read low 1 | S. cerevisiae deletion strains, locus YMR263W, strain SAP30, active compounds read low 1.01 | S. cerevisiae deletion strains, locus YMR307W, strain GAS1, active compounds read low 1.05 | S. cerevisiae deletion strains, locus YNL067W, strain RPL9B, active compounds read low 0.995 | S. cerevisiae deletion strains, locus YNL071W, strain lat1, active compounds read low 0.999 | S. cerevisiae deletion strains, locus YNL128W, strain TEP1, active compounds read low 1.01 | S. cerevisiae deletion strains, locus YNL153C, strain GIM3, active compounds read low 1 | S. cerevisiae deletion strains, locus YNL175C, strain NOP13, active compounds read low 1.01 | S. cerevisiae deletion strains, locus YNL183C, strain NPR1, active compounds read low 0.944 | S. cerevisiae deletion strains, locus YNL197C, strain WHI3, active compounds read low 1.01 | S. cerevisiae deletion strains, locus YNL209W, strain ssb2, active compounds read low 1 | S. cerevisiae deletion strains, locus YNL224C, strain SQS1, active compounds read low 1.01 | S. cerevisiae deletion strains, locus YNL233W, strain BNI4, active compounds read low 0.992 | S. cerevisiae deletion strains, locus YNL248C, strain rpa49, active compounds read low 0.991 | S. cerevisiae deletion strains, locus YNL250W, strain rad50, active compounds read low 0.986 | S. cerevisiae deletion strains, locus YNL271C, strain bni1, active compounds read low 0.994 | S. cerevisiae deletion strains, locus YNL298W, strain CLA4, active compounds read low 1.01 | S. cerevisiae deletion strains, locus YNL307C, strain MCK1, active compounds read low 0.987 | S. cerevisiae deletion strains, locus YNL322C, strain KRE1 (second series), active compounds read low 1.01 | S. cerevisiae deletion strains, locus YNL322C, strain KRE1, active compounds read low 0.994 and 0.998 | S. cerevisiae deletion strains, locus YNR049C, strain mso1, active compounds read low 1 | S. cerevisiae deletion strains, locus YNR052C, strain pop2, active compounds read low 1 | S. cerevisiae deletion strains, locus YOL006C, strain TOP1, active compounds read low 0.948 | S. cerevisiae deletion strains, locus YOL012C, strain htz1 1.21 | S. cerevisiae deletion strains, locus YOL147C, strain pex11, active compounds read low 0.99 | S. cerevisiae deletion strains, locus YOR001W, strain rrp6, active compounds read low 0.989 | S. cerevisiae deletion strains, locus YOR061W, strain CKA2, active compounds read low 0.962 | S. cerevisiae deletion strains, locus YOR069W, strain VPS5, active compounds read low 0.996 | S. cerevisiae deletion strains, locus YOR070C, strain gyp1, active compounds read low 0.999 | S. cerevisiae deletion strains, locus YOR080W, strain dia2, active compounds read low 0.994 | S. cerevisiae deletion strains, locus YOR083W, strain WHI5 (second series), active compounds read low 1.01 | S. cerevisiae deletion strains, locus YOR083W, strain WHI5, active compounds read low 1 | S. cerevisiae deletion strains, locus YOR106W, strain vam3, active compounds read low 0.985 | S. cerevisiae deletion strains, locus YOR136W, strain idh2, active compounds read low 0.988 | S. cerevisiae deletion strains, locus YOR144C, strain elg1, active compounds read low 0.992 | S. cerevisiae deletion strains, locus YOR184W, strain ser1, active compounds read low 0.99 | S. cerevisiae deletion strains, locus YOR231W, strain MKK1, active compounds read low 1.02 | S. cerevisiae deletion strains, locus YOR265W, strain rbl2, active compounds read low 1.01 | S. cerevisiae deletion strains, locus YOR270C, strain vph1, active compounds read low 0.979 | S. cerevisiae deletion strains, locus YOR290C, strain snf2, active compounds read low 1.01 | S. cerevisiae deletion strains, locus YOR316C, strain cot1, active compounds read low 0.995 | S. cerevisiae deletion strains, locus YPL051W, strain arl3, active compounds read low 1.02 | S. cerevisiae deletion strains, locus YPL078C, strain atp4, active compounds read low 1 | S. cerevisiae deletion strains, locus YPL106C, strain sse1, active compounds read low 0.977 | S. cerevisiae deletion strains, locus YPL240C, strain hsp82, active compounds read low 1 | S. cerevisiae deletion strains, locus YPL241C, strain CIN2, active compounds read low 0.997 | S. cerevisiae deletion strains, locus YPL256C, strain CLN2, active compounds read low 0.969 | S. cerevisiae deletion strains, locus YPR119W, strain clb2, active compounds read low 0.981 | S. cerevisiae deletion strains, locus YPR141C, strain kar3, active compounds read low 0.976 | S. cerevisiae deletion strains, locus YPR163C, strain tif3, active compounds read low 0.986 | S. cerevisiae deletion strains, locus YPR167C, strain met16, active compounds read low 0.989 | S. cerevisiae deletion strains, strain wtn01, active compounds read low 1 | S. cerevisiae strains, strain wild type, active compounds read low 0.995
